Over roughly 33,000 sequences, “E-score (-0.5 to 0.5)” has its median near -0.035; the highest 2% begin near 0.35. What follows is part of a selection rich in the highest values, with near analogues and random picks from the rest.
These sequences were tested against T1, Pdr3 (UniProt P33200) (assay: PBM E-score (8-mer binding enrichment) (E-score (-0.5 to 0.5)); higher = stronger / more preferred TF binding). Settings: protein concentration: 200 nM; construct: GST-full length.
T1 sequence: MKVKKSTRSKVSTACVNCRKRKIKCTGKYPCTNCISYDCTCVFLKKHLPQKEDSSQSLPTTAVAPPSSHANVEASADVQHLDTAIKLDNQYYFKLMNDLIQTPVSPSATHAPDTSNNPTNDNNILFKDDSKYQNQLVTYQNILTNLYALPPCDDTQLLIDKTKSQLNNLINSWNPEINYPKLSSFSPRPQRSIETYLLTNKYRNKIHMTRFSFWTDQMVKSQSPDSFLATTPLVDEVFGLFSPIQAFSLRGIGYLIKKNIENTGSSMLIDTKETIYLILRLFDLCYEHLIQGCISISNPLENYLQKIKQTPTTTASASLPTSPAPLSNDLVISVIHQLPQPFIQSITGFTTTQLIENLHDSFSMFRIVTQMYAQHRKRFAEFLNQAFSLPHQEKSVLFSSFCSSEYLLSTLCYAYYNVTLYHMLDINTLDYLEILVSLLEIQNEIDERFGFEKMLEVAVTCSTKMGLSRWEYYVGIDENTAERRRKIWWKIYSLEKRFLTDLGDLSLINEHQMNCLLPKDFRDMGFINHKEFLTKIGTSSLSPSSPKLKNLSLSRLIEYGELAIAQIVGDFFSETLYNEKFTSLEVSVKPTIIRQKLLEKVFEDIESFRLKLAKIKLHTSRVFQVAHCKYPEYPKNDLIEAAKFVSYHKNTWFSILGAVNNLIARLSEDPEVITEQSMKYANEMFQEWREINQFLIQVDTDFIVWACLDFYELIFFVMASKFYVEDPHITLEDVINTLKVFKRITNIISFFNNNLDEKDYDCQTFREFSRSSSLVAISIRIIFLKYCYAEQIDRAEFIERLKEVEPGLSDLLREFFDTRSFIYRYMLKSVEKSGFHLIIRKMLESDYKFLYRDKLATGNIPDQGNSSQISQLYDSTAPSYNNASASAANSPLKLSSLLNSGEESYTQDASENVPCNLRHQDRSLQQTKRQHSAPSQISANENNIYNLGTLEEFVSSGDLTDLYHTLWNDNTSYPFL
Method in brief: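 Bound GST-tagged yeast transcription factors, applied at about 100-200 nM to double-stranded universal all-10-mer Agilent arrays, were detected with fluorescent anti-GST. Scans were normalised with masliner. A modified Wilcoxon-Mann-Whitney statistic, the E-score, was assigned to each ungapped eight-base word pooled with its reverse complement by the Universal PBM Analysis Suite.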

| Sequence | PBM E-score |
| --- | --- |
| AATATTCC | 0.362 |
| CACGGATC | 0.395 |
| AGCTGTCC | -0.116 |
| ATCCCCGA | 0.303 |
| CACCGTCA | 0.00596 |
| AGGCTACT | -0.167 |
| AGCTAGTC | -0.0629 |
| AGGCGCAC | 0.147 |
| CTCGGACC | 0.359 |
| ATTTCCCG | 0.369 |
| CCTTGACA | -0.209 |
| AAACGCGG | 0.245 |
| CGGCCGAC | 0.315 |
| CACCCGCC | 0.332 |
| AGTTCAAG | 0.0398 |
| ACAAAGTA | -0.0427 |
| GACCGGGC | 0.0834 |
| CTTTCCCA | 0.0901 |
| GTAAAAAC | -0.132 |
| AAAACTAC | 0.179 |
| ATCCGAAG | 0.22 |
| CCTCCGAA | 0.152 |
| CTCCGGGC | 0.236 |
| GATGGAAC | 0.06 |
| CAAGGAAC | 0.161 |
| TCTCGGAA | 0.444 |

| Sequence | PBM E-score |
| --- | --- |
| CCGCGGTC | 0.432 |
| ATTCCCGA | 0.212 |
| ATTCCGCC | 0.417 |
| CCCGGGCG | 0.421 |
| CCGGCCGC | 0.317 |
| ACGGATAG | 0.216 |
| ATCAAAGA | -0.143 |
| AGGAATAC | -0.2 |
| GGGAAAAC | 0.0253 |
| AATTTGTG | 0.159 |
| GTGCCGGA | 0.369 |
| GAACATAC | 0.0175 |
| ATGGAATC | 0.205 |
| CAAATGGC | -0.156 |
| ATTGCACC | -0.0754 |
| ACCGGCGG | 0.256 |
| GCAACGGA | 0.413 |
| ATTGCGAA | -0.0818 |
| AGGAATCA | -0.0475 |
| CGCAATGC | -0.0405 |
| CCACCACC | -0.0836 |
| CTTTCCTC | -0.162 |
| ATCTCGGA | 0.376 |
| GACTAGAA | -0.203 |
| CCGTGGAA | 0.437 |
| CACCCGGC | 0.234 |

| Sequence | PBM E-score |
| --- | --- |
| ATATAAGG | 0.167 |
| TCAATAGA | -0.262 |
| CGGACCCC | 0.198 |
| GTGGGAAA | -0.0227 |
| ACAGAGCC | -0.128 |
| ATCCGTGA | 0.306 |
| AAGCGCTT | 0.21 |
| ACGCTATG | -0.187 |
| TCCGTCAA | 0.375 |
| GGGCCCCA | 0.092 |
| TCACTGAA | 0.0661 |
| TCGTACGA | -0.293 |
| ACCTTTAA | -0.0915 |
| CTCAGAAC | -0.135 |
| GCCGTGAC | 0.133 |
| CTCCGAGA | 0.274 |
| CATGCCGG | 0.36 |
| ACCTCGGA | 0.357 |
| AACTTCCT | -0.108 |
| ATGGTCCA | -0.203 |
| AACTAGAC | -0.106 |
| ACGCCCGG | 0.311 |
| CCCGCTCG | 0.133 |
| ATCCGTTA | 0.364 |
| ACAGTAAA | -0.0539 |
| GCGCCGTA | 0.251 |

| Sequence | PBM E-score |
| --- | --- |
| CAGAAACG | 0.0256 |
| AGTCTGCG | -0.259 |
| AACGACCG | -0.146 |
| ACCAGCAA | 0.0732 |
| CAAAACCG | 0.00937 |
| ATGCGGAC | 0.134 |
| CCCTCGGC | 0.173 |
| CCACCATA | 0.0173 |
| AGCCGGAC | 0.345 |
| GCTGCAAA | -0.0739 |
| CCGATCCG | 0.371 |
| CTACAGCC | -0.129 |
| GCGAGAGA | -0.148 |
| AGAAGCAC | -0.185 |
| ACTCCGCC | 0.343 |
| ATCGGGAA | 0.279 |
| CTTATCCA | -0.00809 |
| ACACCGAC | 0.0164 |
| CGTCGTAA | -0.0777 |
| GAAAAGGA | 0.0166 |
| CTGTTCCC | 0.0618 |
| CCCGGAAA | 0.449 |
| TCCGGGAA | 0.386 |
| GCGTACGA | -0.0757 |
| TATCCGGA | 0.446 |
| ACGATCCG | 0.368 |

| Sequence | PBM E-score |
| --- | --- |
| AAAGTTCC | 0.2 |
| TCCCATCA | -0.209 |
| ATCTCGGG | 0.278 |
| TCGAGAAA | -0.197 |
| CGGATATA | 0.346 |
| CCGGGGGC | 0.235 |
| GACGGATC | 0.313 |
| AAGAGATA | -0.206 |
| CTAACGGC | -0.00464 |
| CATGCCGA | 0.248 |
| ACGGAATG | 0.432 |
| CACCCGCG | 0.42 |
| ATCCGAAA | 0.248 |
| CGCGGCAA | 0.341 |
| AATTCGGC | 0.173 |
| AGCGGATG | 0.191 |
| CCCGGCGG | 0.382 |
| ATCGTTTG | 0.0176 |
| TAACCGGA | 0.308 |
| ATCTTCCC | 0.268 |
| TGACGAAA | -0.112 |
| CGCGGGGA | 0.393 |
| GTTCCGTA | 0.471 |
| GCGGAGCC | 0.296 |
| ATGGTTCC | 0.371 |
| CTCCGGTA | 0.321 |

| Sequence | PBM E-score |
| --- | --- |
| AATCCGTA | 0.165 |
| CCTCGGAC | 0.282 |
| ACCTACGC | -0.0495 |
| CCCCCGAG | -0.0658 |
| GGCCGGCA | 0.367 |
| GTCGGATA | 0.218 |
| CTACTGTA | -0.136 |
| AACCGGGG | 0.199 |
| TCCGCGCA | 0.397 |
| CGGAAGGA | 0.396 |
| CCGGCCCG | 0.375 |
| CATTTCCG | 0.411 |
| AATCCGCT | 0.16 |
| CTACGGAG | 0.246 |
| CGGGGTGA | 0.214 |
| AATGGAAG | 0.0364 |
| AAGGAAGG | -0.205 |
| ATTGTGGC | 0.0289 |
| CTACGGAA | 0.407 |
| GGAATGTA | 0.339 |
| CCCCGGAC | 0.33 |
| AAACCAGG | -0.0534 |
| ACTGAGCG | -0.185 |
| AAGGTCAG | -0.201 |
| AACGCGGG | 0.332 |
| AGTATTGC | -0.0115 |

| Sequence | PBM E-score |
| --- | --- |
| GGTCCGGA | 0.413 |
| ATACCGCC | 0.212 |
| ATCCGGAC | 0.355 |
| GCGGGTGA | 0.26 |
| AATAGGCG | 0.313 |
| CCGGAGCA | 0.401 |
| ACGCCCCG | 0.181 |
| CTAGAACA | 0.0618 |
| CGACGGAC | 0.342 |
| ATGCCAGC | -0.22 |
| ACGGAAAA | 0.403 |
| AGAGCAAC | -0.197 |
| GGAACTCC | 0.366 |
| ACCGGACG | 0.311 |
| AGCGGGGG | -0.158 |
| ATGGAAAG | 0.0226 |
| AAGGCTTG | -0.0886 |
| GGGAAACC | 0.149 |
| ACCCATGC | -0.0401 |
| ACAGCCCG | 0.0226 |
